Activity calls are given as the source filed them. How the source made its calls: active means hit-call score of the fitted dose curve at least 0.9, where 1 is the maximum; inactive means score below 0.9.

This experiment can be described thus: IUF_NPC1_viability_72hr: Viability Assessment at 72 hours in the Leibniz Research Institute for Environmental Medicine (IUF) Neural Progenitor Cell Proliferation Assay (NPC1) (AID 2284209). The gist of the method:
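Three-day continuous exposure of human neural progenitor spheres under EGF/FGF-driven proliferation; cell viability scored by alamar blue signal versus DMSO.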
On to `CC(=O)OC/N=[N+](\C)[O-]`, for which the AC50 was 1150 µM (active).
The same measure, in the same setting: under `CCCCOCCOP(=O)(O)OCCOCCCC` stands 2.46 µM (active).
As for `CC(C)O`, the compound was called inactive.
In the case of `F`, the AC50 is 2640 µM (active).
Regarding `CC(=O)N[C@@H](CC(=O)O)C(=O)O`, the outcome was inactive.
Same read-out and setting: to `CCCCCC=C(C)C(CC)CCO` (stereo not given) belongs “inactive”; to `BrC1CC(Br)CC(Br)CC(Br)CC(Br)CC(Br)C1` (stereo not given), “inactive”.
Still for that read-out and setting: under `C[C@@H]1CC[C@@H](C(C)(C)O)[C@H](O)C1` stands “inactive”; under `CC(C)c1nn(C(=O)NC(C)(C)C)c(=O)n1N`, “inactive”; under `CCc1ccccc1`, “inactive”.
For the compound `CN(C)CCCn1cc(C2=C(c3c[nH]c4ccccc34)C(=O)NC2=O)c2ccccc21`, the result was inactive.
Still for that read-out and setting: to `CCCCCC(C)(CC)C(=O)NC` (stereo not given) belongs “inactive”.
On the same count and under the same terms, under `Cc1[nH]n(C)c(=O)c1C(=O)c1ccc(C(F)(F)F)cc1S(C)(=O)=O` stands “inactive”; under `CC(CNC(=S)[S-])NC(=S)[S-].[Zn+2]` (stereo not given), “inactive”; under `C[C@@H]1CCO[C@H]2Cn3cc(C(=O)NCc4ccc(F)cc4F)c(=O)c(O)c3C(=O)N12`, “inactive”.

The values are drawn from PubChem BioAssay (EPA / NIEHS).
